# This is a sample that favours compounds with a hit; in the whole collection about 14% have one here.
# HCMV antiviral = human cytomegalovirus inhibition. HFF cells, HCMV-luciferase reporter, 72 h; hits give low values. AID 1259415. activity change, negative = inhibition, % at 57.5 µM. 410,000 tested, 4.5% active; in the data active means activity change below about -60%; inconclusive means no clear call, values can overlap the other calls; inactive means above about -39%
#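 Two compound doses tested in HFFs infected with HCMV-luciferase, MOI 1 PFU/cell, 72 h at 37C. Lysate luminescence read with OneGlo; data normalized against buffer-only and 10uM Salinomycin inhibitor controls.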
# Sm TGR block = S. mansoni TGR enzyme inhibition; purified TGR, DTNB reduction, TNB absorbance 405 nm; Potency, µM (highest dose often 114 µM), for the others: top-dose activity change, negative = inhibition, most hits filed as inhibitors; 360,000 tested, 3% active; Q962Y6; further: potency means the concentration at half of the fitted maximal effect; nearly all actives have a fitted effect of over 60% in size
#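 First, TGR (20 nM dispensed) and NADPH were mixed with compound. Second, a 15 min room-temperature incubation followed. Third, further NADPH and then DTNB were added to start the reaction. Finally, TNB absorbance was monitored kinetically.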
# Giardia FBPA inh = blocks Giardia fructose-bisphosphate aldolase activity; A8B2U2; Potency, µM (highest dose often 59.6 µM), for the others: at the highest dose activity, negative = inhibition, actives largely listed as inhibitors; AID 2451; 290,000 tested, 0.71% active; purified Giardia FBPA; further: potency means the concentration at half of the fitted maximal effect; nearly all actives have a fitted effect of over 55% in size
# Target sequence (A8B2U2 whole entry, looked up): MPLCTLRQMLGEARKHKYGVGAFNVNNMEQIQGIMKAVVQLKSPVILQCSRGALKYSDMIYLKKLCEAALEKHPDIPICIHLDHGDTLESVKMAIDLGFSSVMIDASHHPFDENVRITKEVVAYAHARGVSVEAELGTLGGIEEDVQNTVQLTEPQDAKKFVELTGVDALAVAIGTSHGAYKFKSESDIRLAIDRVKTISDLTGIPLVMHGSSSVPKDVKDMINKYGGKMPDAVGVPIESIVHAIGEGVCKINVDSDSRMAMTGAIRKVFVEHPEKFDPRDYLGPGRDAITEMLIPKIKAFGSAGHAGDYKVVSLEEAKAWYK
#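 Giardia FBPA (40 nM reagent) was preincubated 10 min at RT with compound (up to 57.5 uM final), then substrate plus GAPDH/TPI/NAD/arsenate coupling system with diaphorase/resazurin was added; resorufin fluorescence (525/598 nm) was read after 20 min.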
# Pf growth 96h = P. falciparum growth inhibition at 96 hour, primary screen for plastid delayed-death inhibitors | 320,000 tested, 6.9% active | P. falciparum luciferase reporter growth, 96 h | Potency, µM (highest dose often 28.7 µM), without a hit: top-dose activity change, negative = inhibition, most hits filed as inhibitors; further: potency means the concentration at half of the fitted maximal effect
#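 Readout is luminescence from an integrated firefly luciferase in P. falciparum. Red cells, 2% hematocrit and 0.05% parasitemia final, were cultured with compound through two parasite generations (96 hours) at 37 C, 5% CO2.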
# Pf growth 48h = P. falciparum growth inhibition at 48 hours (one generation); Potency, µM (highest dose often 28.7 µM), for inactives: at the highest dose activity change, negative = inhibition, usual class: inhibitors; P. falciparum luciferase growth in erythrocytes, 48 h; 310,000 tested, 5.9% active; further: potency means the concentration at half of the fitted maximal effect
#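 Parasite viability was followed by luminescence of a genomically integrated firefly luciferase. Cultures held 0.1% parasitemia at 2% hematocrit (final), incubated under 5% CO2 at 37 C.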
# The depositor's hits bear a star; ? = inconclusive; / = not tested or not shown; [ ] = another dose, or the depositor's remark. Unless noted, the call rests on the fitted dose curve; in most records, active means well fitted curve in the direction sought with a large enough effect; inconclusive means small, poorly fitted or top-dose-only effect, or another doubt; inactive means no such curve, though single readings can be large; an effect the other way counts as inactive or inconclusive. On the % scale 0 is the no-effect control and ±100 the full control effect.
SMILES,HCMV antiviral,Sm TGR block,Giardia FBPA inh,Pf growth 96h,Pf growth 48h
CCCCCCc1cc2cc(-c3cn4c(n3)sc3cc(OC)ccc34)c(=O)oc2cc1O,-18.6,-2.9%,/,/,/
O=C(NCc1nnc(SCC(=O)N2CCOCC2)o1)c1c(F)cccc1Cl,-6.4,-1.5%,2.6%,?,31.8%
CNC(=O)c1c(NC(=O)c2ccc(S(=O)(=O)N3CCCc4ccccc43)cc2)sc2c1CCN(C)C2,-21.3,-7.1%,-9.8%,?,?
CCO[C@@H]1OC(C(=O)N2CCN(Cc3ccccc3)CC2)=C[C@H](C)[C@H]1CCCO,-6.0,-32.0%,1.3%,?,?
OC(c1ccc(F)c(F)c1)c1nc(-c2ccc(Cl)cc2)cs1 (centres undefined),-14.5,/,/,/,/
COc1ccc(C2/C(=C(/O)c3ccccc3)C(=O)C(=O)N2c2ccccn2)c(OC)c1 (centres undefined),30.7,6.8%,1.9%,34.5%,-1.2%
CCOC(=O)c1cc(C)n(CC2CCC(C(=O)Nc3ccc(Cl)cc3)CC2)c1C (centres undefined),-79.5*,-1.5%,/,/,/
COCCNC(=O)C(c1cccc(OC)c1)N(C(=O)Cn1nnc2ccccc21)c1cccnc1 (centres undefined),-25.9,-0.1%,0.7%,-21.1%,/
CCc1ccccc1-n1nnnc1SCC(=O)Nc1cc(C)on1,9.2,33.6%,-1.8%,9.28µM*,-22.2%
CC(C)(C)[C@H]1CCC(=O)N([C@H](CSc2ccccc2)Cc2ccccc2)CC1,-18.0,-4.7%,7.9%,?,?
CN(C(=O)CN1CCCCCC1)c1c(N)n(Cc2ccccc2)c(=O)[nH]c1=O,-3.6,?,/,-20.7%,-1.4%
CCOC(=O)N1CCN(c2ccc(S(=O)(=O)N3CCC(C)CC3)cc2[N+](=O)[O-])CC1,-22.0,6.7%,/,9.28µM*,10.4µM*
COc1cccc(-c2nn(-c3ccccc3)cc2CN(C)C(C)c2ccon2)c1 (centres undefined),-30.8,14.6%,-4.6%,-5.9%,?
O=C(O)C1CCCC2CN3CCc4c([nH]c5ccccc45)C3C(O)C21 (centres undefined),-71.6*,-11.6%,?,?,-4.0%
Cc1nnsc1C(=O)Oc1ccccc1Cl,-1.0,44.7µM*,/,/,/
Cc1onc(-c2ccccc2)c1C(=O)N1CCN(c2ccccc2F)CC1,11.8,-6.4%,-6.0%,?,-9.8%
CC1CC(C)CN(CCCNC(=O)COc2cc(=O)n(C)c3ccccc23)C1 (centres undefined),117.2,-5.2%,-5.8%,-5.3%,10.4µM*
C[C@H]1CN=C(N(C)C)N1CC1CCC(C(C)(C)C)CC1 (some centres undefined),-9.9,-1.0%,/,?,7.38µM*
CCn1cc(S(=O)(=O)c2ccc(OC)cc2)c(=O)c2cc(F)c(N3CCC(C)CC3)cc21,0.7,4.2%,/,/,/
COC(=O)c1ccccc1NC(=O)CCS(=O)(=O)c1nc(-c2ccc3c(c2)OCO3)cc(C(F)(F)F)n1,-69.7*,-20.9%,/,/,/
C=CCc1ccc(OCC(O)CN2CCCCC2)c(OC)c1 (centres undefined),-11.2,1.1%,5.0%,?,0.8%
CC(NC(=O)c1ccccc1)C(=O)NNC(=O)c1ccccc1Cl (centres undefined),-63.5*,7.2%,/,7.1%,26.3%
CCOc1cc(CNc2ccc3c(c2)CCC3)ccc1O,65.4,?,-24.6%,19.0%,12.2%
O=C(Nc1ccc(N2CCN(C(=O)c3ccc(Cl)cc3)CC2)cc1)c1ccc([N+](=O)[O-])o1,-95.7*,-26.5%,-0.1%,?,3.29µM*
CCN(C(=O)COC(=O)C(C)(C)Oc1ccc(Cl)cc1)c1c(N)n(Cc2ccccc2)c(=O)[nH]c1=O,-7.4,/,/,/,/
SMILES,HCMV antiviral,Sm TGR block,Giardia FBPA inh,Pf growth 96h,Pf growth 48h
Cc1ccc(Nc2nc(N)nc(N)c2N=O)cc1Cl,23.3,/,/,/,/
O=C(/C=C/c1ccc([N+](=O)[O-])cc1)N1CCN(S(=O)(=O)c2cccs2)CC1,-14.3,-16.2%,4.9%,-5.4%,28.4%
Nc1nc(Nc2ccccc2)nc(NCc2ccccc2)c1[N+](=O)[O-],-75.2*,3.7%,-10.3%,?,?
Cc1cccc(CS(=O)(=O)c2nnc([C@H](Cc3ccccc3)NC(=O)OC(C)(C)C)o2)c1,/,1.78µM*,-7.4%,-22.9%,/
COc1cccc(-c2nc(CS(=O)(=O)CC(=O)NCCC(C)C)c(C)o2)c1,-16.7,44.7µM*,-2.1%,25.5%,0.0%
Cc1c(Cl)cccc1-n1c(SCC(=O)NCc2ccccc2Cl)nnc1-c1ccncc1,-101.9*,5.0%,6.3%,8.28µM*,8.28µM*
CNCCCC1Sc2ccccc2Oc2ccccc21 (centres undefined),13.8,-10.1%,-24.2%,9.28µM*,?
O=C(Nc1ccc(NC(=O)c2sc3ccccc3c2Cl)cc1)c1ccco1,-75.8*,1.6%,6.6%,24.9%,-18.4%
Cc1cc(C(=O)N2CCC(Cc3ccccc3)CC2)c(C)o1,26.3,-32.8%,-3.8%,18.7%,?
COc1cc(CC(NC(C)=O)C(=O)NC2CCN(c3c(Cc4ccccc4)c(C)nc4ncnn34)CC2)cc(OC)c1 (centres undefined),-9.4,-7.2%,1.0%,29.9%,?
Cc1cc2nc(CCN(C(=S)NCC(C)C)C3CCCC3)[nH]c2cc1C,-85.3*,-19.4%,1.4%,?,?
COC(=O)c1ccc(OCCOc2ccccc2)cc1,24.5,-1.6%,1.6%,68.8%,/
COc1cc(S(=O)(=O)NCc2ccccn2)c(OC)cc1Cl,35.8,0.2%,-3.7%,9.28µM*,-22.9%
COc1ccccc1OC(C)C(=O)Nc1c(C(=O)c2ccc(Cl)cc2)oc2ccccc12 (centres undefined),4.7,2.1%,/,/,/
O=c1[nH]c2cc3c(cc2cc1CN(CC1CCCO1)S(=O)(=O)c1ccccc1)OCCO3 (centres undefined),-16.6,-2.2%,-7.9%,?,?
COc1ccc(NC(=O)CCN2CCN(c3ccccc3F)CC2)c(OC)c1,-5.8,-1.5%,12.1%,10.4µM*,?
CC(C)CC(=O)NC(=S)Nc1ccc(N2CCCC2)c(Cl)c1,-62.4*,2.4%,0.2%,?,3.29µM*
CCc1cccc(OCC2Cn3c(nc4c3c(=O)[nH]c(=O)n4C)O2)c1 (centres undefined),44.0,4.8%,-3.2%,11.7µM*,5.1%
CC(=O)c1cccc(S(=O)(=O)N(Cc2cc3cc4c(cc3[nH]c2=O)OCCO4)CC2CCCO2)c1 (centres undefined),-4.1,-0.1%,-21.6%,13.1µM*,-14.2%
CC1CCC2C(=O)OC(CN3C(=O)c4ccccc4C3=O)CN2C1c1ccc(Br)cc1 (centres undefined),/,/,0.4%[12.9 µM],/,/
O=C(NC1=NCCS1)c1cc(-c2cccs2)nc2ccccc12,-35.6,-4.7%,1.8%,?,-11.7%
COc1ccc(NC(=O)C2Cc3c(-c4cccc(F)c4)ccnc3O2)cc1 (centres undefined),-81.4*,/,/,/,/
COc1ccc(CC(=O)NCc2ccccc2)cc1S(=O)(=O)N1CCOCC1,7.9,8.1%,9.0%,?,-13.3%
CCOc1ccc(NC(c2ccccn2)c2oc(CO)cc(=O)c2O)cc1 (centres undefined),-25.4,10µM*,?,?,192.3%
CCn1c(NCc2ccccc2NS(=O)(=O)c2ccc(C)cc2)nc2ccccc21,35.2,-3.1%,4.4%,71.2%,-19.6%
